# Experimental data published in article PMC7862700, “An all-to-all approach to the identification of sequence-specific readers for epigenetic DNA modifications on cytosine”.
# What was measured:
# Assay in all cases: DAPPL (digital affinity profiling via proximity ligation, sequencing); 10 mM Tris-HCl pH 7.5, 50 mM NaCl, 1 mM DTT, 4% glycerol, room temperature, 30 min; GST-TFs on glutathione beads, 16-mer random dsDNA library, 0.1% formaldehyde crosslink after washing; high values mean tight binding
# Details in all cases: protein: recombinant; tags: N-terminal GST; dsDNA, one strand shown
# FEV = target: T1, FEV (Homo sapiens, UniProt Q99581 1-238)
# T1 sequence: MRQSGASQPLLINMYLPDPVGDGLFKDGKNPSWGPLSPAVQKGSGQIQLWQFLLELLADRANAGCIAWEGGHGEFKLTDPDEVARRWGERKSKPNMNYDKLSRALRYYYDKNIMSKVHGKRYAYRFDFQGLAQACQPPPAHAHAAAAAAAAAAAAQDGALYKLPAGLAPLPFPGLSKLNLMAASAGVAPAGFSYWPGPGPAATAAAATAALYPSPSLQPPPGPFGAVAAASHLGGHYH
# How it was run: (§1)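 Yeast served to express human transcription factors as GST fusions, which were then captured on glutathione beads and labelled with DNA barcodes. Pooled with a tag-only sample, they were incubated with 200 nmole of a 16-mer random double-stranded DNA library for 30 min at room temperature in Tris/NaCl/DTT/glycerol buffer, washed, crosslinked with 0.1% formaldehyde, ligated by proximity, amplified by PCR and sequenced. Dividing each hexamer's read frequency for a factor by its frequency for the tag-only sample gives the binding signal.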
# ETV5 = ETV5 (Homo sapiens, UniProt P41161 1-510)
# ETV5, sequence (P41161 whole entry): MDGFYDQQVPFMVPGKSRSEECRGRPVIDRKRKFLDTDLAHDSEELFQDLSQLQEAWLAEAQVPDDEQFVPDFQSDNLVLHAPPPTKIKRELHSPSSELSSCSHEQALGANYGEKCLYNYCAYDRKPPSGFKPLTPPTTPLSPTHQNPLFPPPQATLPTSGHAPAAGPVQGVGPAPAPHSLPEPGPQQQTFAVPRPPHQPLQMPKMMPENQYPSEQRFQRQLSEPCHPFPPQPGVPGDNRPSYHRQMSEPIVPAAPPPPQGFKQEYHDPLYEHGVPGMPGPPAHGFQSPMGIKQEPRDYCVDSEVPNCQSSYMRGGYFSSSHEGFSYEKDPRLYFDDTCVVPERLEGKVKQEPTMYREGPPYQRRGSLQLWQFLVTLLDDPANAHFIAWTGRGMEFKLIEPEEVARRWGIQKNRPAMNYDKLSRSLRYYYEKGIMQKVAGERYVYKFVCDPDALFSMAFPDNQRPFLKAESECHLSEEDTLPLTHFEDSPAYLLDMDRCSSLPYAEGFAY
# How it was run: as §1
# SPIC = target: T2, SPIC (Homo sapiens, UniProt Q8N5J4 1-248)
# T2 sequence: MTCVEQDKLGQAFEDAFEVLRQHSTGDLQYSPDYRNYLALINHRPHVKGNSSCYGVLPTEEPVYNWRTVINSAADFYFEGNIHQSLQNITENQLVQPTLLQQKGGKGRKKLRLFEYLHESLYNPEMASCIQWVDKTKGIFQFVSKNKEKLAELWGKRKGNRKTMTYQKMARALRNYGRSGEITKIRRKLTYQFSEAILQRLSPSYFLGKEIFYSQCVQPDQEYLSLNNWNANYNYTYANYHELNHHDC
# How it was run: as §1
# ELF4 = ELF4 (Homo sapiens, UniProt Q99607 1-663)
# ELF4, sequence (Q99607 whole entry): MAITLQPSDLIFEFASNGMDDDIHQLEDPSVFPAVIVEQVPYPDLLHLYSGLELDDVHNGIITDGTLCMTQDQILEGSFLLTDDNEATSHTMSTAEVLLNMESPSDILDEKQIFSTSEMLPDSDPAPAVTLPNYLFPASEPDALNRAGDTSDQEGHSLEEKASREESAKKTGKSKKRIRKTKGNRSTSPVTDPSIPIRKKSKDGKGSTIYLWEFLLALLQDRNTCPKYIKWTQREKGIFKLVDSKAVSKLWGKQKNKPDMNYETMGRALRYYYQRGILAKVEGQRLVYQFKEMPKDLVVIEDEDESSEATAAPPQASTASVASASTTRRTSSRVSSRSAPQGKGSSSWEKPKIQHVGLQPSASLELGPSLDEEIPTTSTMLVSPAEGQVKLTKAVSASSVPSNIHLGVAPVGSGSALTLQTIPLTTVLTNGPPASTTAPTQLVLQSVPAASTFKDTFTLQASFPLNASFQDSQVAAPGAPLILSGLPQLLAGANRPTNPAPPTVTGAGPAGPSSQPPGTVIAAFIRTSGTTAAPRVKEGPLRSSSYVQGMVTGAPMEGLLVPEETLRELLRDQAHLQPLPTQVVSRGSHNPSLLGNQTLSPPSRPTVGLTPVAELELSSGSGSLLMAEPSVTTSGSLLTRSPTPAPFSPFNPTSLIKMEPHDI
# How it was run: as §1
# ELK4 = target: T3, ELK4 (Homo sapiens, UniProt P28324-2 1-405)
# T3 sequence: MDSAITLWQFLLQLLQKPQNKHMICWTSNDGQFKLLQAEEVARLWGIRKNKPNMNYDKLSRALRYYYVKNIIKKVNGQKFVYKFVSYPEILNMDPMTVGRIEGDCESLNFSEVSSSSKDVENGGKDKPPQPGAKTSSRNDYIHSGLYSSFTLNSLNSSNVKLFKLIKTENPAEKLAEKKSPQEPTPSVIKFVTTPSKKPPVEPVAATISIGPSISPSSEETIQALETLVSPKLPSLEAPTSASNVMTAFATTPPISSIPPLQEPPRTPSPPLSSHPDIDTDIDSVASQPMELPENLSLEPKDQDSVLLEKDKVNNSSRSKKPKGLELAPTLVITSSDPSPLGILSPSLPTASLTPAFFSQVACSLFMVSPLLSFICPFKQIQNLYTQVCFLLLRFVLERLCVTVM
# How it was run: as §1
# ETV2 = target: T4, ETV2 (Homo sapiens, UniProt O00321 1-342)
# T4 sequence: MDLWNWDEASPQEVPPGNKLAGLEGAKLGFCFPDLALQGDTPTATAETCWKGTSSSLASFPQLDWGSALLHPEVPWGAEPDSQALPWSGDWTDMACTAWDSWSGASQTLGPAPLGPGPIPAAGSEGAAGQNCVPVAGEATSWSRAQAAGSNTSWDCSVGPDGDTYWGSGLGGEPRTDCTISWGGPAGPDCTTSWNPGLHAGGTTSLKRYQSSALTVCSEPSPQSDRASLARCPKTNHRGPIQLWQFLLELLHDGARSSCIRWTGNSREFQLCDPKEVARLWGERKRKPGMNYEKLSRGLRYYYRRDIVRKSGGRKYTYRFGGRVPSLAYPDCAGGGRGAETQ
# How it was run: as §1
# ELF3 = target: T5, ELF3 (Homo sapiens, UniProt P78545 1-371)
# T5 sequence: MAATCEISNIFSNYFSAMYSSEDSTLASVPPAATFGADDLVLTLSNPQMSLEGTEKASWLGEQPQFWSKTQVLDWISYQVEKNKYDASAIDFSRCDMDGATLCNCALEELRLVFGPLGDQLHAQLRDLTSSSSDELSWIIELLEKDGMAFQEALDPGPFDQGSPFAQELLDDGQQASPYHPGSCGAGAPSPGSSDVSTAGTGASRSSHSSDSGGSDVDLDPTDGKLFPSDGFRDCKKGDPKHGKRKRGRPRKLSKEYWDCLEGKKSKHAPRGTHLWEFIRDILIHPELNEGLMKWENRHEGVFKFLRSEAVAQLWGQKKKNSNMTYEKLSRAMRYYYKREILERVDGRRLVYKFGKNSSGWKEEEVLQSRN
# How it was run: as §1
# ETV1 = ETV1 (Homo sapiens, UniProt P50549 1-477)
# ETV1, sequence (P50549 whole entry): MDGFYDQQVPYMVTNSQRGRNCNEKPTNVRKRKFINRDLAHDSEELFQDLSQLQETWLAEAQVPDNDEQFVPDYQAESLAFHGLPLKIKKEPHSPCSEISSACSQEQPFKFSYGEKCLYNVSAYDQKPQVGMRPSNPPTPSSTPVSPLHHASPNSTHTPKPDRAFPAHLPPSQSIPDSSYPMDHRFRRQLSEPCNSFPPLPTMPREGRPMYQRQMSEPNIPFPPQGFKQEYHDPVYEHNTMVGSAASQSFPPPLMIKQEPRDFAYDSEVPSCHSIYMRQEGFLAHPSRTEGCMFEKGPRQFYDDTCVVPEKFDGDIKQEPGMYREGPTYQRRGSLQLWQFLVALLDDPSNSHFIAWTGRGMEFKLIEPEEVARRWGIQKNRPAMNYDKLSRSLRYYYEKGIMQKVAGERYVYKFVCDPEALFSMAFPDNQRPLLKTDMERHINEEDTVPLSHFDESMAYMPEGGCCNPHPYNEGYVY
# How it was run: as §1
# ERF = target: T6, ERF (Homo sapiens, UniProt P50548 1-548)
# T6 sequence: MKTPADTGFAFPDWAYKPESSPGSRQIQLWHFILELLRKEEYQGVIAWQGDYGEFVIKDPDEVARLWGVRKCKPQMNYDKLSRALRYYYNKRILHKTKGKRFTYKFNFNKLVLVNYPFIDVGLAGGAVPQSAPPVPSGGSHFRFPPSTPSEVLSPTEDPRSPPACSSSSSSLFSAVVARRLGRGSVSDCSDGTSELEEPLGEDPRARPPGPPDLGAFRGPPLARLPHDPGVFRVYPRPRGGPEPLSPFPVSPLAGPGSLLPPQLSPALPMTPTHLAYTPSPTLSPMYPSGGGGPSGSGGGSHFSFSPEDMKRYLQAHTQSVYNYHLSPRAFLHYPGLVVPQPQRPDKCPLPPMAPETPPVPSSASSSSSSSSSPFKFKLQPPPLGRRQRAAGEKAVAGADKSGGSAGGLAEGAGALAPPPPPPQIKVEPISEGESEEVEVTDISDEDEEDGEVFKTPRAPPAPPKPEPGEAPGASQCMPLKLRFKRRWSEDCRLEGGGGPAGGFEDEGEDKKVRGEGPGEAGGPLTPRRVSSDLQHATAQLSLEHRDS
# How it was run: as §1
# ETV3L = target: T7, ETV3L (Homo sapiens, UniProt Q6ZN32 1-361)
# T7 sequence: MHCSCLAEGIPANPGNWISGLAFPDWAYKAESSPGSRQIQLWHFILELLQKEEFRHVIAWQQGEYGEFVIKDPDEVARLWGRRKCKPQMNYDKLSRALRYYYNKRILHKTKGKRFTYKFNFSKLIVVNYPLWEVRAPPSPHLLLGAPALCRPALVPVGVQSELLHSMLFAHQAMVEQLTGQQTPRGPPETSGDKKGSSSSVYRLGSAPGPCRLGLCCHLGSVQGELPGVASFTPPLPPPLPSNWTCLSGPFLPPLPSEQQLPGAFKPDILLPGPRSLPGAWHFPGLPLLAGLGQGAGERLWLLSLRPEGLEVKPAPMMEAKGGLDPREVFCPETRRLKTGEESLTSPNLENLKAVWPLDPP
# How it was run: as §1
# ETS2 = target: T8, ETS2 (Homo sapiens, UniProt P15036 1-469)
# T8 sequence: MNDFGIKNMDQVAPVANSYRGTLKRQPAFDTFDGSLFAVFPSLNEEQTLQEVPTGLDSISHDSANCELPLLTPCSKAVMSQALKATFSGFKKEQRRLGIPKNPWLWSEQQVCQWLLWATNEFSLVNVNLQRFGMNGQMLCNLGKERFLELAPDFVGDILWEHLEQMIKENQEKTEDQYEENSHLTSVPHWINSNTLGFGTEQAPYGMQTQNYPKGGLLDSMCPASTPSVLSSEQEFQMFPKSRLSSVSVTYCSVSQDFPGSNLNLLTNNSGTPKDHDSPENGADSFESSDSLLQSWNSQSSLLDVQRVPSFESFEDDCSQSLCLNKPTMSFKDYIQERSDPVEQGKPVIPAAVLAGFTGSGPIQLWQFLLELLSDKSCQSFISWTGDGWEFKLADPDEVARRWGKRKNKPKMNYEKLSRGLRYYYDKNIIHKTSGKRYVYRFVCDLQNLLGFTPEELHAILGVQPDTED
# How it was run: as §1
# SPDEF = target: T9, SPDEF (Homo sapiens, UniProt O95238 1-335)
# T9 sequence: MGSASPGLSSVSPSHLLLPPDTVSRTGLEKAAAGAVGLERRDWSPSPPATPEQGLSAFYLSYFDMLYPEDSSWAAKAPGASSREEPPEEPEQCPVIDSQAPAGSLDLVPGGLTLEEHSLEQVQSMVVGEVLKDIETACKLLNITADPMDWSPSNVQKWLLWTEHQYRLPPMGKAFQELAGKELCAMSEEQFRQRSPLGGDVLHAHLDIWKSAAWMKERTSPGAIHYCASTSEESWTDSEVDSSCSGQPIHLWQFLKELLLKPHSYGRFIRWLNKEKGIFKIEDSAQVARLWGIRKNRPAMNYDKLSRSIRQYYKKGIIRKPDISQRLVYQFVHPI
# How it was run: as §1
# ETV7 = target: T10, ETV7 (Homo sapiens, UniProt Q9Y603 1-341)
# T10 sequence: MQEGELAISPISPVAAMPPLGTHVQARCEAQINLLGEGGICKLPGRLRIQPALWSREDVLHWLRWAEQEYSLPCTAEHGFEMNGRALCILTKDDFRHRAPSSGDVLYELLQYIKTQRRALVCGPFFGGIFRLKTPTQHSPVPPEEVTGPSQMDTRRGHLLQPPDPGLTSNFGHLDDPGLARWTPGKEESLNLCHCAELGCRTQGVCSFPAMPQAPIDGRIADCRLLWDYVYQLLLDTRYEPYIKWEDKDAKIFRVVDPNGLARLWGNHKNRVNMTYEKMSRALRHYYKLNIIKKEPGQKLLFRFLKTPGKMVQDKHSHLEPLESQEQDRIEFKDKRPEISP
# How it was run: as §1
# ELF5 = target: T11, ELF5 (Homo sapiens, UniProt Q9UKW6-2 1-255)
# T11 sequence: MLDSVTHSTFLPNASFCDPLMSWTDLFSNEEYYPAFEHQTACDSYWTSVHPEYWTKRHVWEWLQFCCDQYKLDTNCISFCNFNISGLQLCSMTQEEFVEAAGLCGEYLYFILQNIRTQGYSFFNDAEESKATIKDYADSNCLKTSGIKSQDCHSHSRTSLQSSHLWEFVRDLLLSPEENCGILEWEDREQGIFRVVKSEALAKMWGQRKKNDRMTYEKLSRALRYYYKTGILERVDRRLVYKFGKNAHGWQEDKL
# How it was run: as §1
# ETV3 = target: T12, ETV3 (Homo sapiens, UniProt P41162-2 1-143)
# T12 sequence: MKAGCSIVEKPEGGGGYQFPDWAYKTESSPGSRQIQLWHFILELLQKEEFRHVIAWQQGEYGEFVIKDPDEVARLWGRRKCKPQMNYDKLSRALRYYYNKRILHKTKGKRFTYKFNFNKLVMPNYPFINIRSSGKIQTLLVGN
# How it was run: as §1
# ETV6 = ETV6 (Homo sapiens, UniProt P41212 1-452)
# ETV6, sequence (P41212 whole entry): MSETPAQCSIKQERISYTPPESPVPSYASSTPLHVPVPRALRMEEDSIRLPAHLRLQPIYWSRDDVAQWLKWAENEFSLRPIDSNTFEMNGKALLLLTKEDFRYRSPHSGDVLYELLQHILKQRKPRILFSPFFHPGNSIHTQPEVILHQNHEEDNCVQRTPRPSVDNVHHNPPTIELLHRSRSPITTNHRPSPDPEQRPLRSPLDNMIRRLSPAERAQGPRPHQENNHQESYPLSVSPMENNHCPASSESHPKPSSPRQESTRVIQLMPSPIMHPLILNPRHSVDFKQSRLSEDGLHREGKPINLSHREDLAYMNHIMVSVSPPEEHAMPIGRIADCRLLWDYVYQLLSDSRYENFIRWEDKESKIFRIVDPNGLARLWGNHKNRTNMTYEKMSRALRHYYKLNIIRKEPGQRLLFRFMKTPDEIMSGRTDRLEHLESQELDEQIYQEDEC
# How it was run: as §1
Sequence,binding signal (FEV),binding signal (ETV5),binding signal (SPIC),binding signal (ELF4),binding signal (ELK4),binding signal (ETV2),binding signal (ELF3),binding signal (ETV1),binding signal (ERF),binding signal (ETV3L),binding signal (ETS2),binding signal (SPDEF),binding signal (ETV7),binding signal (ELF5),binding signal (ETV3),binding signal (ETV6)
CCGGTC,"1.62 fold enrichment (6-mer frequency, TF over GST control)","1.22 fold enrichment (6-mer frequency, TF over GST control)","1.01 fold enrichment (6-mer frequency, TF over GST control)","1.08 fold enrichment (6-mer frequency, TF over GST control)","1.18 fold enrichment (6-mer frequency, TF over GST control)","1.08 fold enrichment (6-mer frequency, TF over GST control)","1.14 fold enrichment (6-mer frequency, TF over GST control)","1.17 fold enrichment (6-mer frequency, TF over GST control)","1.1 fold enrichment (6-mer frequency, TF over GST control)","1.13 fold enrichment (6-mer frequency, TF over GST control)","1.2 fold enrichment (6-mer frequency, TF over GST control)","1.38 fold enrichment (6-mer frequency, TF over GST control)","1.22 fold enrichment (6-mer frequency, TF over GST control)","1.13 fold enrichment (6-mer frequency, TF over GST control)","1.2 fold enrichment (6-mer frequency, TF over GST control)","1.15 fold enrichment (6-mer frequency, TF over GST control)"
CATGTA,"1.03 fold enrichment (6-mer frequency, TF over GST control)","1.08 fold enrichment (6-mer frequency, TF over GST control)","1.08 fold enrichment (6-mer frequency, TF over GST control)","1.14 fold enrichment (6-mer frequency, TF over GST control)","1.16 fold enrichment (6-mer frequency, TF over GST control)","1.11 fold enrichment (6-mer frequency, TF over GST control)","1.03 fold enrichment (6-mer frequency, TF over GST control)","1.06 fold enrichment (6-mer frequency, TF over GST control)","1.2 fold enrichment (6-mer frequency, TF over GST control)","1.16 fold enrichment (6-mer frequency, TF over GST control)","1.04 fold enrichment (6-mer frequency, TF over GST control)","1.13 fold enrichment (6-mer frequency, TF over GST control)","1.05 fold enrichment (6-mer frequency, TF over GST control)",–,"1.18 fold enrichment (6-mer frequency, TF over GST control)","1.04 fold enrichment (6-mer frequency, TF over GST control)"
ACACCT,"1.03 fold enrichment (6-mer frequency, TF over GST control)","1.03 fold enrichment (6-mer frequency, TF over GST control)","1.04 fold enrichment (6-mer frequency, TF over GST control)","1.11 fold enrichment (6-mer frequency, TF over GST control)","1.1 fold enrichment (6-mer frequency, TF over GST control)","1.03 fold enrichment (6-mer frequency, TF over GST control)","1.03 fold enrichment (6-mer frequency, TF over GST control)","1.13 fold enrichment (6-mer frequency, TF over GST control)","1.14 fold enrichment (6-mer frequency, TF over GST control)","1.15 fold enrichment (6-mer frequency, TF over GST control)","1.05 fold enrichment (6-mer frequency, TF over GST control)","1.05 fold enrichment (6-mer frequency, TF over GST control)","1.11 fold enrichment (6-mer frequency, TF over GST control)",–,"1.08 fold enrichment (6-mer frequency, TF over GST control)","1.06 fold enrichment (6-mer frequency, TF over GST control)"
